In PubChem BioAssay (NCATS):
Results filed as inconclusive are left out. Calls of active or inactive are those of the source. Calls follow the shape of the dose curve; as a rule, active = well fitted inhibition curve with a large enough effect; inconclusive = small, poorly fitted or top-dose-only effect; inactive = flat fitted curve, though single readings scatter. Where a SMILES comes first, the peptide text is derived from it. Bridges are numbered along the chain shown (N, C = ends). [ ]: non-standard residue; d: D form. NMeY = CN[CH](Cc1ccc(O)cc1)C(=O)O

molecular target: Phospholipid hydroperoxide glutathione peroxidase GPX4 (Homo sapiens) (UniProt P36969); experiment: Primary qHTS Assay for Inhibitors of Recombinant Selenoprotein Glutathione Peroxidase 4 (GPX4) (AID 1845192); settings: recombinant GPX4, GR-coupled NADPH fluorescence, 15 min; series mostly up to 50 µM; activity change, negative = inhibition: at the top concentration; also: nearly all actives have a fitted effect of over 65% in size; as to activity change, negative = inhibition: % is scaled to controls: 0 for no effect and ±100 for the full control effect
Procedure, shortened: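 GR-coupled assay: recombinant GPX4 preincubated 30 min with compound at room temperature; final 200 nM GPX4, 1 mM GSH, 0.5 mM cumene hydroperoxide, 0.5 mM NADPH, 100 nM GR, 0.01% BSA, pH 7.5 Tris. NADPH fluorescence (340/450 nm) read at 0 and 15 min.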

Phospholipid hydroperoxide glutathione peroxidase GPX4 (Homo sapiens), sequence (P36969 whole entry, looked up): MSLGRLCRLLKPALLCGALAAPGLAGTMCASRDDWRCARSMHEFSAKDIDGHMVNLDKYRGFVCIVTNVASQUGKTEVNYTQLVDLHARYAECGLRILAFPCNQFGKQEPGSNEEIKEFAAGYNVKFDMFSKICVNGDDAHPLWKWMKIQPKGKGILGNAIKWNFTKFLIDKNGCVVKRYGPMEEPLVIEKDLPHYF

Compound	activity change, negative = inhibition	outcome
O=C(CCc1nnc2n(Cc3ccc(Cl)cc3)c(=O)c3ccccc3n12)NCCC1=CCCCC1	18.8% (inactive)	
CNC(=O)c1cccc(-c2ccc3c(N4CCOC[C@@H]4C)nc(N4CCOC[C@@H]4C)nc3n2)c1	-24.9% (inactive)	
CCC1=CC2CN(C1)Cc1c([nH]c3ccccc13)[C@@](C(=O)OC)(c1cc3c(cc1OC)N(C)[C@H]1[C@@](O)(C(=O)OC)[C@H](OC(C)=O)[C@]4(CC)C=CCN5CC[C@]31[C@@H]54)C2 (some centres undefined)	-3.33% [at 27.8 µM] (inactive)	
CC(=O)OC1C(=O)C2(C)C(O)CC3OCC3(OC(C)=O)C2C(OC(=O)c2ccccc2)C2(O)CC(OC(=O)C(O)C(NC(=O)c3ccccc3)c3ccccc3)C(C)=C1C2(C)C (centres undefined)	-14.4% (inactive)	
COc1cc(O)cc(C)c1C(=O)OC1C(CO)OC(OC2C(O)C(O)C(O)C(O)C2O)C(O)C1O (centres undefined)		inactive [at 27.8 µM]
CC(Nc1ncnc2nc[nH]c12)c1cc2cccc(Cl)c2c(=O)n1-c1ccccc1 (centres undefined)	-0.57% (inactive)	
CC(C)(O)C1CCC(C)(C2CCC3(C)C4CCC5C(C)(C(=O)OC6OC(CO)C(O)C(O)C6O)C(O)CC(O)C56CC46CCC23C)O1 (centres undefined)	-5.07% [at 15.3 µM] (inactive)	
CC(C)C(N)C(=O)OCCOCn1cnc2c(=O)[nH]c(N)nc21 (centres undefined)	-15.4% (inactive)	

molecular target: Luciferin 4-monooxygenase (Photinus pyralis) (UniProt P08659); experiment: Primary firefly luciferase (FLuc) qHTS assay for identification of artifact compounds. (AID 1845220); settings: purified firefly luciferase, luminescence, 5 min; series mostly up to 54.1 µM; activity change, negative = inhibition: at the top concentration; also: nearly all actives have a fitted effect of over 60% in size;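 as to activity change, negative = inhibition: plate controls were DMSO vehicle for no effect and no enzyme for full effect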
Procedure, shortened: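 Enzymatic FLuc inhibition assay: compounds pre-exposed to luciferin/ATP (10 uM each) for 15 min, then purified P. pyralis enzyme at 10 nM added. Read-out: luminescence at 5 min.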

Compound	outcome	activity change, negative = inhibition
COC(C(=O)N1Cc2[nH]nc(NC(=O)c3ccc(N4CCN(C)CC4)cc3)c2C1)c1ccccc1 (centres undefined)	inactive	
CC1OC(O[C@H]2CC[C@@]3(C)C(CC[C@]4(C)C3CC=C3C5CC(C)(C)CC[C@]5(C(=O)OC5OC(CO)C(OC6OC(COC7OCC(O)C(O)C7O)C(O)C(O)C6O)C(O)C5O)CC[C@]34C)C2(C)C)C(O)C(O)C1OC1OCC(OC2OCC(O)C(O)C2O)C(O)C1O (some centres undefined)		-3.25% [at 11.6 µM] (inactive)
COc1ccc(CNC(=O)c2cc(-c3cncc(C)c3)ncc2-c2nccs2)nc1OC	inactive	
CC(=O)SCC(=O)c1ccc(NS(=O)(=O)c2ccc(OCCCN(C)C)cc2)nc1		-2.05% (inactive)
N=c1nc2n(cc1F)C1OC(CO)C(O)C1O2 (centres undefined)		-1.95% (inactive)
Cc1ccc(C(=O)N(CCCN)C(c2nc3cc(Cl)ccc3c(=O)n2Cc2ccccc2)C(C)C)cc1 (centres undefined)	inactive	
OC[C@H]1O[C@@H](OCCc2ccccc2)[C@H](O[C@@H]2OC[C@](O)(CO)[C@H]2O)[C@@H](O)[C@@H]1O	inactive [at 25.7 µM]	
Cc1ccc(NC(=O)c2ccc(CN3CC[C@H](N(C)C)C3)c(C(F)(F)F)c2)cc1Nc1nccc(-c2cncnc2)n1		-4.82% [at 25.7 µM] (inactive)
COc1cc(O)c([C@@H](CC(=O)N2CC(C)CC(C)C2)c2ccc3c(c2)OCO3)c(OC)c1 (some centres undefined)		2.59% (inactive)
O=C(Nc1ccc(S(=O)(=O)Nc2nccs2)cc1)C(c1ccccc1)c1ccccc1	inactive	
CC1CCN(C(=O)CC#N)CC1N(C)c1ncnc2[nH]ccc12 (centres undefined)		0.135% (inactive)
CN(C)C(=O)NC1CCC(CCN2CCN(c3cccc(Cl)c3Cl)CC2)CC1 (centres undefined)		2.95% [at 11.6 µM] (inactive)
CCC(C)C1NC(=O)C2CCCN2C(=O)C(NC(C)=O)C(C)OC(=O)C(Cc2ccc(OC)cc2)N(C)C(=O)C2CCCN2C(=O)C(C(C)C)NC1=O (centres undefined) (Ac-TPIVP[NMeY](Me); ester 1-C; configuration not given here)		-6.78% [at 25.7 µM] (inactive)
COc1cccc2cc3c(c(O[C@@H]4O[C@H](CO[C@@H]5O[C@H](CO)[C@@H](O)[C@H](O)[C@H]5O)[C@@H](O)[C@H](O)[C@H]4O)c12)C(C)OC3=O (some centres undefined)		-1.96% [at 25.7 µM] (inactive)
CC(C)(F)C[C@@H](N[C@@H](c1ccc(-c2ccc(S(C)(=O)=O)cc2)cc1)C(F)(F)F)C(=O)NC1(C#N)CC1	inactive	
C[C@@H]1CCC2C(C)(C)[C@H](O)CC[C@]2(C)[C@@]12Cc1c(O)cc3c(c1O2)CN([C@@H](CCC(=O)O)C(=O)O)C3=O (some centres undefined)		2.07% [at 25.7 µM] (inactive)
C=C[C@]1(C)C=C2CCC3C(C)(CCC[C@@]3(C)C(=O)O)C2CC1 (some centres undefined)	inactive	
CC(=O)N[C@@H](CCCCN)C(=O)N(C)[C@@H](CC(C)C)C(=O)N[C@H](C(=O)N(C)[C@@H](Cc1ccccc1)C(=O)N[C@H](Cc1ccccc1)C(N)=O)C(C)C		1.94% [at 6.45 µM] (inactive)
CC(NC(=O)CCc1nc2ccccc2c(=O)[nH]1)c1ccccc1 (centres undefined)		-1.76% (inactive)
COC1=CC(=O)CC(C)C12Oc1cc(OC)cc(O)c1C2=O (centres undefined)	inactive	
CC(=O)OC12COC1CC(O)C1(C)C(=O)C(O)C3=C(C)C(OC(=O)C(O)C(NC(=O)OC(C)(C)C)c4ccccc4)CC(O)(C(OC(=O)c4ccccc4)C21)C3(C)C (centres undefined)		-9.65% (inactive)
